Source: PubChem BioAssay (Tox21)
Results filed as inconclusive are left out. Calls of active or inactive are those of the source. Calls come from the whole dose curve; as a rule, active = well fitted cell-killing curve with a large enough effect in the repeat runs; inconclusive = weak or mixed curves; inactive = flat fitted curve, though single readings scatter.

Assay: qHTS assay to identify small molecule antagonists of the estrogen receptor beta (ER-beta) signaling pathway - cell viability counter screen (AID 1259382); note: nearly all actives have a fitted effect of over 55% in size
Conditions: ER-beta-UAS-bla HEK293T viability, CellTiter-Glo luminescence, 16 h; series mostly up to 92.4 µM; activity change, negative = cytotoxicity: at the top concentration
Source text: U.S. Tox21 Program National Center for Advancing Translational Sciences [NCATS] NIH Chemical Genomics Center [NCGC] U.S. Environmental Protection Agency [EPA] National Institutes of Environmental Health Sciences [NIEHS] National Toxicology Program [NTP] U.S. Food and Drug Administration [FDA] Tox21 Assay Overview: Estrogen receptor (ER), a nuclear hormone receptor, plays an important role in development, metabolic homeostasis and reproduction. Two subtypes of ER, ER-alpha and ER-beta, have similar expression patterns with some uniqueness in both types. Endocrine disrupting chemicals (EDCs) and their interactions with steroid hormone receptors like ER causes disruption of normal endocrine function. To identify the compounds that inhibit ER signaling, an ER-beta-UAS-bla GripTite cell line (Life Technologies, Madison, WI, USA) containing a beta-lactamase reporter gene under the control of an UAS response element was used to screen Tox21 10K compound library. The cytotoxicity of the Tox21 compound library against the ER-beta-bla cell line was tested in parallel by measuring the cell viability using CellTiter-Glo assay in the same wells.
Tox21 Assay Protocol Summary: ER-beta-UAS-bla HEK293T cells were dispensed at 2,000 cells/4 uL of assay medium containing 2% charcoal stripped FBS per well into black wall/clear-bottom 1536-well plates using a Multidrop Combi (ThermoFisher Scientific, Waltham, MA) dispenser. After the assay plates were incubated at a 37C and 5% CO2 for 6 hr, 23 nL of compounds dissolved in DMSO, positive controls or DMSO only was transferred to the assay plate by a Pintool station (Kalypsys, San Diego, CA), followed by addition of 1 uL (1nM as final concentration) of 17-beta-estradiol (E2) in assay medium using a Flying Reagent Dispenser (FRD, Aurora Discovery, San Diego, CA). The plates were incubated at 37C and 5% CO2 for 16 hr. Then 1 uL of LiveBLAzer B/G FRET substrate was added using a Flying Reagent Dispenser, the plates were incubated at room temperature for 2 hours, and fluorescence intensity was measured by an Envision plate reader (PerkinElmer, Shelton, CT). For cell viability readout that measures cytotoxicity, 4 uL/well of CellTiter-Glo reagent was added into the assay plates using a FRD. After 30 min incubation at room temperature, the luminescence intensity in the plates was measured using a ViewLux (PerkinElmer) plate reader.
% is set by controls: 0 for no effect and ±100 for the full control effect.

SMILES | activity change, negative = cytotoxicity
CCN1CCCC1CNC(=O)C(O)(c1ccccc1)c1ccccc1 (stereo not given) | 2.43% [at 42.5 µM] (inactive)
C[C@H](N)C(=O)c1ccccc1 | 9.89% (inactive)
CCSC(=O)Cl | 11.3% (inactive)
S=C=S | 2.56% (inactive)
CCCOc1nn(C(=O)NS(=O)(=O)c2ccccc2C(=O)OC)c(=O)n1C | -1.55% (inactive)
BrCc1ccc(Br)cc1 | 10.1% (inactive)
O=C(Cl)C(Cl)(Cl)Cl | -0.431% (inactive)
CC[C@@H](CO)NC(=O)[C@@H]1C=C2c3cccc4[nH]cc(c34)C[C@H]2N(C)C1 | -1.36% [at 42.5 µM] (inactive)
CCOC(=O)NC(C)(C)Cc1ccc(Cl)cc1 | 5.51% [at 42.5 µM] (inactive)
O=C(CCl)NCO | 6.23% (inactive)
CN(C)C1CCCCC1 | 7.19% (inactive)
NCC1(CC(=O)O)CCCCC1 | 0.728% [at 42.5 µM] (inactive)
CCCCOC(C)=O | 3.32% (inactive)
CC(C)[C@]12CC(=O)[C@H](C)[C@H]1C2 | 2.11% (inactive)
O=C(Cl)OCc1ccccc1 | 5.01% (inactive)
CCOC(=O)C(Cl)Cc1cc(-n2nc(C)n(C(F)F)c2=O)c(F)cc1Cl (stereo not given) | 0.719% (inactive)
COP(=O)(OC)O/C(C)=C/C(=O)N(C)C | 4.28% (inactive)
C=C1C[C@@H]2[C@H](CC[C@]3(C)C(=O)CC[C@@H]23)[C@@]2(C)C=CC(=O)C=C12 | -2.24% [at 42.5 µM] (inactive)
CC(Cc1ccccc1)NCCn1cnc2c1c(=O)n(C)c(=O)n2C (stereo not given) | 1.72% (inactive)
Oc1ccc2c3c1O[C@H]1[C@@H](O)C=C[C@H]4[C@@H](C2)NCC[C@@]341 | -9.04% (inactive)

SMILES | activity change, negative = cytotoxicity
CCC(C)(C#N)N=NC(C)(C#N)CC (stereo not given) | 3.64% (inactive)
Brc1c(Br)c(Br)c(Br)c(Br)c1Br | -0.381% [at 8.39 µM] (inactive)
CC(C)c1ccc(O)cc1 | 5.74% (inactive)
CC1N=C(N)OC1c1ccccc1 (stereo not given) | -14.5% (inactive)
CC(O)CCl (stereo not given) | 0.0836% (inactive)
C=C(Cl)CSC(=S)N(CC)CC | -9.96% (inactive)
Cn1c(N)nc2c3cccnc3ccc21 | 4.36% (inactive)
C[C@H](CN1CCOCC1)C(C(=O)N1CCCC1)(c1ccccc1)c1ccccc1 | -19.3% (inactive)
CC1=C2[C@H]3OC(=O)[C@@H](C)[C@@H]3CC[C@@]2(C)C=CC1=O | -1.59% [at 42.5 µM] (inactive)
CCCOC(=O)Cc1ccc(OCC(=O)N(CC)CC)c(OC)c1 | -2.48% [at 42.5 µM] (inactive)
Cl/C=C/CCl | -1.76% (inactive)
Clc1cc2c(cc1Cl)Oc1cc(Cl)c(Cl)cc1O2 | -1.8% [at 0.349 µM] (inactive)
COP(=O)(O)OC | 1.39% (inactive)
BrCCc1ccccc1 | 8.85% (inactive)
CC1NCCOC1c1ccccc1 (stereo not given) | 2.08% [at 42.5 µM] (inactive)
CN1C(=O)COc2c(C(=O)NC3CN4CCC3CC4)cc(Cl)cc21 (stereo not given) | -7.19% [at 42.5 µM] (inactive)
CN(C)CCN(C)C | 13.6% (inactive)
O=c1[nH]c2ccccc2n1C1CCNCC1 | 9.7% [at 42.5 µM] (inactive)
CCC(CC)(CNC(=O)CCCO)c1cccc(OC)c1 | 10.9% [at 42.5 µM] (inactive)
CN(C)CCc1c[nH]c2cccc(OP(=O)(O)O)c12 | 7.92% (inactive)
